Sampled rows, rich in hits. Any-hit rate of the full collection: about 21%.
Shiga inhibitor = blocks Shiga toxin action in Vero cells | 290,000 compounds, 9.2% hits | Vero cells, Shiga toxin protein synthesis inhibition reporter | inhibition, % at 38.7 µM | AID 2315; in the data active means inhibition mostly above about 28%, no sharp cut-off; inactive means mostly below about 43%
Cycloheximide cs = counter-screen for Shiga toxin inhibitors: cycloheximide protein synthesis inhibition | cell reporter, cycloheximide protein synthesis inhibition counterscreen | max response, % | 300,000 compounds, 12% hits | AID 2314; in the data active means max response mostly above about 13%, no sharp cut-off; inactive means mostly below about 14%; further: read at 38.3 µM for the half of the compounds with a filed dose
Sm TGR block = inhibitors of Schistosoma mansoni thioredoxin glutathione reductase | purified TGR, DTNB reduction, TNB absorbance 405 nm | Potency, µM (highest dose often 114 µM), most hits filed as inhibitors | 360,000 compounds, 3% hits | AID 485364; further: nearly all actives have a fitted effect of over 60% in size
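TGR 20 nM + NADPH 100 uM (dispensed conc.), cpd preinc 15 min RT; start with NADPH (500 uM addition) then DTNB (15 mM addition). Kinetic TNB absorbance, 405 nm filter. Four-parameter Hill fit across titration.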
Pf growth 96h = P. falciparum growth inhibition at 96 hour, primary screen for plastid delayed-death inhibitors; P. falciparum luciferase reporter growth, 96 h; Potency, µM (doses to about 28.7 µM), usual class: inhibitors; 320,000 compounds, 6.9% hits
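Two-generation exposure (96 h) targets delayed-death phenotype. Reporter parasites carrying integrated firefly luciferase, in red cells at 2% hematocrit and 0.05% parasitemia final, kept at 37 C, 5% CO2; luminescence loss indicates inhibition.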
NS1 function inh = blocks influenza NS1 protein function; AID 2326; Potency, µM (titrated, usually from 46.1 µM); 270,000 compounds, 0.4% hits; calls by dose curve; further: actives are rising curves; nearly all actives have a fitted effect of over 50% in size
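Read-out: OD600 growth recovery of NS1-expressing budding yeast. Cells grown overnight at 30C in -URA glucose medium, washed, resuspended and diluted 1:100 in 2% galactose assay medium, pH 6.0. Same strain lacking NS1 served as positive control.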
Pf growth 48h = P. falciparum growth inhibition at 48 hours (one generation); P. falciparum luciferase growth in erythrocytes, 48 h; 310,000 compounds, 5.9% hits; Potency, µM (highest dose often 28.7 µM), most hits filed as inhibitors
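Compounds are pin-transferred into medium, infected erythrocytes (2% hematocrit, 0.1% parasitemia final) are added, and plates sit one parasite generation at 37 C in 5% CO2. Detection reagent is then added and luminescence measured.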
Large screens that a line does not name were inactive. Unless noted, the call rests on the fitted dose curve; in most records, active means well fitted curve in the direction sought with a large enough effect; inconclusive means small, poorly fitted or top-dose-only effect, or another doubt; inactive means no such curve, though single readings can be large; an effect the other way counts as inactive or inconclusive.

Cc1cc(C)cc(C(=O)Nc2ccc(-c3cn4cccnc4n3)cc2)c1	none (no result: Shiga inhibitor, Cycloheximide cs, Pf growth 96h, NS1 function inh, Pf growth 48h)
CCc1cnc2c(c1SCC(=O)Nc1cc(Cl)ccc1OC)c(=O)n(C)c(=O)n2C	none (no result: Shiga inhibitor, Cycloheximide cs, Pf growth 96h, NS1 function inh, Pf growth 48h)
CC(C)c1ccc(NC(=O)NCc2cccnc2)cc1	Cycloheximide cs 12
Cc1ccccc1-c1nc(CS(=O)(=O)CC(=O)N2CCCCC2)c(C)o1	Sm TGR block 22µM
Cc1ccc(C(=O)N2N=C(c3ccc(NS(C)(=O)=O)cc3)CC2c2cccs2)cc1 (centres undefined)	Pf growth 96h inconclusive
Cc1ccccc1NC(=S)N(CCN1CCOCC1)Cc1ccccc1F	none (no result: NS1 function inh)
Cc1cc(C)cc(N(CCC#N)C(=O)CSC2=Nc3ccccc3C3CC=NN23)c1 (centres undefined)	Pf growth 96h 12µM, Pf growth 48h 13µM (no result: NS1 function inh)
Oc1ccc(-c2nc3ccccc3s2)cc1	Cycloheximide cs 32.0
Cc1cc(-c2ccccc2)n(-c2ccccc2)n1	Shiga inhibitor 93.9, Cycloheximide cs 40.1, Sm TGR block inconclusive
CCCCNCC(O)(c1ccc(Cl)cc1)c1ccc(Cl)cc1	Pf growth 96h 2.33µM, Pf growth 48h 13.1µM (no result: NS1 function inh)
OCCNCC(O)Cn1c2ccccc2c2ccccc21 (centres undefined)	Pf growth 96h inconclusive
Nn1c(Nc2ccccc2)nc2sc3c(c2c1=O)CCCC3	Cycloheximide cs 21 (no result: Sm TGR block)
CCOCCCNC(=O)C1CCCN(S(=O)(=O)c2ccc(-n3cnnn3)cc2)C1 (centres undefined)	none
Oc1ccc(/C=N/Nc2ccnc3cc(Cl)ccc23)c(O)c1	Shiga inhibitor 38, Cycloheximide cs 23, Pf growth 96h 0.37µM, Pf growth 48h 0.59µM
CCOc1ccc(N2C(=O)CC(N3CCN(C(=O)c4ccco4)CC3)C2=O)cc1 (centres undefined)	Sm TGR block 45µM
CCOC(=O)[C@H](CCc1ccccc1)N[C@@H](C)C(=O)N1C(=O)N(C)C[C@H]1C(=O)O	none (no result: Shiga inhibitor, Cycloheximide cs, Sm TGR block, NS1 function inh)
Cc1c(C(=O)OCc2ccccc2)[nH]c2c1C(=O)CC(c1ccco1)C2 (centres undefined)	Sm TGR block inconclusive, Pf growth 48h 1.47µM
COc1cccc(CNC(=O)CSC2=Nc3ccccc3C3=NC(C(C)C)C(=O)N23)c1 (centres undefined)	none (no result: Shiga inhibitor, Cycloheximide cs, Pf growth 96h, NS1 function inh, Pf growth 48h)
O=C(CN1C(=O)CSc2ccc(S(=O)(=O)N3CCCCC3)cc21)NCc1cccnc1	Pf growth 96h 2.3µM, Pf growth 48h inconclusive
COc1ccc(-c2cn3cccc(C)c3n2)cc1Br	Shiga inhibitor 150, Cycloheximide cs 76
O=C(O)C/C(=C\c1ccc2c(c1)OCO2)c1nc2ccccc2s1	Shiga inhibitor 69, Cycloheximide cs 32
CCCC(=O)Nc1ccc2c(c1)nc(CN1CCN(C(C)=O)CC1)n2C	none
CCOC(=O)N1CCN(c2cc(=O)n(-c3ccc(C)cc3)c(=O)[nH]2)CC1	none (no result: NS1 function inh)
CCCc1nnc(NC(=O)c2nc(SCC)ncc2Cl)s1	none (no result: Shiga inhibitor, Cycloheximide cs, Pf growth 96h, NS1 function inh, Pf growth 48h)
COc1ccc(CNCC(=O)Nc2ccccc2-n2cccc2)cc1	none (no result: NS1 function inh)
COc1ccc(NC(=O)c2sc3nc(N4CCOCC4)c4c(c3c2N)CC(C)(C)OC4)cc1	Pf growth 96h inconclusive
COc1cc(NC(=O)Cn2nc(Cc3cccnc3)c3ccccc3c2=O)cc(OC)c1OC	none (no result: Pf growth 48h)
CCc1nnc(NS(=O)(=O)c2ccc(NC(=S)NC(=O)c3ccc(OC)c(OC)c3)cc2)s1	Sm TGR block 39.8µM
COc1cc(/C=C2\SC(=Nc3ccc(O)cc3)NC2=O)cc(OC)c1O	Pf growth 96h 9.3µM, Pf growth 48h 3.7µM
COc1ccc(Nc2ncnc3c2oc2ccccc23)cc1	Shiga inhibitor 124, Cycloheximide cs 56
COc1ccc(Br)c(C(=O)OCC(=O)N2CCC(Cc3ccccc3)CC2)c1	Pf growth 48h 13µM (no result: Shiga inhibitor, Cycloheximide cs, NS1 function inh)
O=C(Nc1nc(=O)c2ccccc2s1)c1ccccc1	Shiga inhibitor 95, Cycloheximide cs 46
CCCN1C2=NCCN2c2ccccc21	Pf growth 96h 4.15µM
CC1CCN(c2ccc(-c3cccc(NS(=O)(=O)c4ccc(Cl)s4)c3)nn2)CC1	none (no result: Shiga inhibitor, Cycloheximide cs, Pf growth 96h, NS1 function inh, Pf growth 48h)
COc1cc(-c2cc(C(=O)Nc3ccc(S(=O)(=O)NCc4ccco4)cc3)c3ccccc3n2)cc(OC)c1OC	Pf growth 96h 17µM, Pf growth 48h 10µM
O=C(CN1C2=NCCN2c2ccccc21)c1ccco1	Pf growth 96h 13.1µM (no result: Pf growth 48h)
O=C1NNC(c2ccccc2)=N/C1=C\c1ccccc1Cl	Pf growth 96h inconclusive, Pf growth 48h inconclusive
O=C(c1cc(F)ccc1F)C1CCCN(C(=O)CCc2cnccn2)C1 (centres undefined)	none
COc1ccc(N2CCN(C(=O)CN(c3cccc(OC)c3)S(=O)(=O)c3ccccc3)CC2)cc1	Pf growth 96h inconclusive, Pf growth 48h 13µM
Cc1cc(S(=O)(=O)N2CCN=C2c2ccccc2)c(C)cc1Cl	Pf growth 96h inconclusive
COc1ccccc1C(=O)O/N=C(\N)c1ccccn1	Cycloheximide cs 22
COC(=O)c1ccc(N=NN2CCCCC2)cc1	Shiga inhibitor 127, Cycloheximide cs 38, Sm TGR block inconclusive
COc1ccccc1CN1C[C@@H]2C[C@@H](c3ccccc3OC)N3CCC[C@@]23C1=O	Pf growth 96h inconclusive, Pf growth 48h inconclusive
COc1ccc(CN2CCC(CO)(CCOc3ccccc3)CC2)cc1C	Pf growth 48h 10µM
O=S(=O)(NCc1cccs1)c1ccc(Br)s1	none
O=C1NC(c2ccc(Cl)cc2)Nc2ccccc21 (centres undefined)	none
CCOC(=O)C1CCN(Cc2nnnn2CCc2ccccc2)CC1	Cycloheximide cs 40.6
O=C(COc1ccc(Cl)cc1)NCC(c1cccs1)S(=O)(=O)c1ccc(F)cc1 (centres undefined)	none (no result: Shiga inhibitor, Cycloheximide cs, Pf growth 96h, NS1 function inh, Pf growth 48h)
COc1ccc(OC)c(/C=C2\S/C(=N/NC(=O)c3ccc4ccccc4c3)NC2=O)c1	Pf growth 96h 6.6µM
CC(=O)Nc1cc(NC(C)=O)c2nc(N)sc2c1	none (no result: Pf growth 96h)
COc1ccc(-c2cn(Cc3cccc(OC)c3)nn2)cc1	Shiga inhibitor 81.6, Cycloheximide cs 29.2
COC(=O)CCCC1=CC2=C(c3ccccc3)C(=O)C(C)(OC(=O)C3CCCC3)C(=O)C2=CN1CC1CC1 (centres undefined)	Sm TGR block 28.2µM, Pf growth 96h 8.28µM, Pf growth 48h inconclusive
O=C(Nc1nc2ccccc2n1Cc1ccccc1)c1ccco1	Cycloheximide cs 26, NS1 function inh inconclusive, Pf growth 48h 13µM (no result: Pf growth 96h)
CN(C)c1ccc(NC(=S)NC(=O)/C=C/c2ccco2)cc1	Pf growth 96h inconclusive (no result: NS1 function inh)
CCCCC(=O)Nc1cccc(C(=O)N/N=C/c2ccc(OC)cc2OC)c1	none
Cc1ccc(CNC(=O)c2ccc(CSCc3c(F)cccc3Cl)o2)cc1	none (no result: Shiga inhibitor, Cycloheximide cs, Pf growth 96h, NS1 function inh, Pf growth 48h)
